The entries come from a sample that favours hits as a whole.
mHTT-CaM PPI inh: mHTT-calmodulin interaction abrogation. 190,000 tested, 3.6% active. AlphaScreen His-mHTT/GST-CaM binding, luminescence. AID 1671202. inhibition, % at 15 µM
Pf apPOL inh: Pf-apPOL DNA polymerase inhibition | Recombinant Pf-apPOL, molecular beacon fluorescence, 1.5 h | inhibition, % at 10 µM | 210,000 tested, 0.25% active | AID 1794808
Of the large screens only hits and unclear results are named; the others gave an inactive call; ! = a repeat was not active. No stated cut-off is given here; in the data, active means inhibition above about 50%; inactive means the rest.

CCCN(CC1CC1)c1cc2c(c3c1ccn3C)C1CCC2O1 (centres undefined)	none
C=CCn1c(SCC(=O)Nc2ccc(Cl)c(Cl)c2)nnc1C1CC1	none
Cc1ccc(C(C)(c2ccc(N)cc2)c2ccc(N)cc2)cc1	mHTT-CaM PPI inh 67.6
COc1ccc(C(=O)c2coc3cc(C)ccc3c2=O)cc1	none
O=C(C=Cc1ccccc1)NCC(O)c1ccoc1 (centres undefined)	none
Cc1nnc(C)c2c(C)n(-c3ccc(N)cc3)c(C)c12	mHTT-CaM PPI inh 54.8
NC(=S)NN=Cc1cccc([N+](=O)[O-])c1	Pf apPOL inh 79
COc1ccc(C2CC(c3ccc(Br)cc3)Nc3ncnn32)c(OC)c1OC (centres undefined)	mHTT-CaM PPI inh 57
O=C(Nc1ccc2c(c1)C(=O)N1CCCCC1CCO2)c1ccc(F)cc1Cl (centres undefined)	none
Cc1nn2c(N)cc(-c3ccccc3)nc2c1-c1ccccc1	mHTT-CaM PPI inh 83.3
COc1ccc(-c2ccc3nc(C(=O)NCc4cccnc4)cn3c2)cc1	mHTT-CaM PPI inh 59
COCCN(CCOC)Cc1c(O)ccc2c1OC(=Cc1ccc(OC)cc1)C2=O	none
O=C(O)c1ccc(NC(=O)c2nsc(Cl)c2Cl)cc1	none
O=C(Nc1ccc2c(N3CCOCC3)ncnc2c1)c1cccc(Cl)c1	mHTT-CaM PPI inh 88
COc1cc(CNc2ccc(F)c(Cl)c2)c([N+](=O)[O-])cc1OC	mHTT-CaM PPI inh 62
O=C(O)c1ccc([N+](=O)[O-])c2c1NC(c1ccccc1)C1CC=CC21 (centres undefined)	mHTT-CaM PPI inh 80!
COc1ccc(-c2noc(C3CCN(CC(=O)NC(C)(C)C)CC3)n2)cc1	none
Cc1ccccc1-c1ccc(N2CCC(C(=O)Nc3ccc4c(c3)OCCO4)CC2)nn1	none
CCOc1ccc(-c2cc3n(n2)CCCN(C(=O)Cc2ccsc2)C3)cc1	none
Cc1ccc([N+](=O)[O-])cc1NC(=O)CCCOc1ccc(Cl)cc1	none
CC(=O)Nc1ccc(NC2=CC(=NS(=O)(=O)c3ccccc3)c3ccccc3C2=O)cc1	mHTT-CaM PPI inh 71
N#Cc1cccc(N2C=C(C(=O)N3CCCCC3)S(=O)(=O)c3ccccc32)c1	none
COc1cccc(C2CC(c3ccc(Cl)cc3Cl)n3nc(N)nc3N2)c1 (centres undefined)	mHTT-CaM PPI inh 52
CCN1c2ccc(C)cc2C(=O)NC12CCN(C(=O)c1ccc(Cl)cc1)CC2	none
CC1=C(C(=O)Nc2ccccn2)C(c2cc([N+](=O)[O-])ccc2Cl)C2=C(CCCC2=O)N1 (centres undefined)	none
CCOC(=O)C1CCCN(C(=O)CCC(=O)N2CCCn3nc(C)cc32)C1 (centres undefined)	none
CC(=O)Nc1ccccc1/C=C/c1ccc2c(C)cc(C)c(O)c2n1	none
CC1(C)Cc2c(sc3nc(NN)nc(NN)c23)CO1	mHTT-CaM PPI inh 100.3
Cc1ccc(NC(=O)N2CC(=O)N3CCc4c(F)cccc4C3C2)cc1F (centres undefined)	none
CC(C)NC1CCCc2c1[nH]c1ccc([N+](=O)[O-])cc21 (centres undefined)	none
COc1ccc(N2CCN(S(=O)(=O)c3ccc(C)cc3)C(C)C2=O)cc1 (centres undefined)	none
COc1ccc(-c2coc3cc(OC(=O)c4ccco4)ccc3c2=O)cc1OC	none
Cn1ccc2c(-c3cncc4ccccc34)cc3c(c21)C1CCC3C1 (centres undefined)	mHTT-CaM PPI inh 100
CCOc1cc2c(cc1OCC)C1CC(=O)N(c3ccc(OC)cc3)C(=O)N1CC2 (centres undefined)	none
COc1ccc(-n2nc3c(c2NC(=O)/C=C/c2ccc(OC)c(OC)c2)CSC3)cc1	Pf apPOL inh 78
Cc1ccc(N2C=C(C#N)S(=O)(=O)c3ccccc32)cc1C	none
CN(C)CCNC(=O)c1ccc(-c2ccc(N3CCCCCC3)nc2)cc1	none
CSc1cccc(NC(=O)N2CCN(C3=CC4=NC(C)CN4C=N3)CC2)c1 (centres undefined)	none
CC1=NN(C(=O)c2cc(Br)ccc2O)C(O)(c2ccccc2)C1 (centres undefined)	mHTT-CaM PPI inh 98.0
c1cncc(-c2noc(C3CCCCN3Cc3ccco3)n2)c1 (centres undefined)	none
CCC(C)c1cc([N+](=O)[O-])cc([N+](=O)[O-])c1OC(=O)OC(C)C (centres undefined)	mHTT-CaM PPI inh 51
C/C(=N\NC(N)=S)c1ccco1	none (no result: Pf apPOL inh)
CCCCN(Cc1ccco1)C(=O)c1noc2c1CCCCC2	none
O=C(Nc1ccc(Nc2ccccc2)cc1)c1ccccc1F	none
COc1ccc(CNc2ccc3[nH]ncc3c2)cc1C	mHTT-CaM PPI inh 64.8
COc1ccc2c(c1)C(C)(C)C1(C=Cc3cc([N+](=O)[O-])ccc3O1)N2C (centres undefined)	mHTT-CaM PPI inh 70.0
CC1CCc2c(sc(NC(=O)c3ccc4c(c3)OCO4)c2C#N)C1 (centres undefined)	none
CCCCC1(CO)C(=O)N(c2ccccc2)N(c2ccccc2)C1=O	none (no result: mHTT-CaM PPI inh)
COc1ccc(OC)c(NC(=O)c2ccc(SC)s2)c1	none (no result: mHTT-CaM PPI inh)
Cc1cccc(-n2nc3c(c2NC(=O)c2ccc(Br)cc2)CS(=O)(=O)C3)c1C	none
CCC1=NN(C(=O)c2ccncc2)C(O)(c2ccc(Br)cc2)C1 (centres undefined)	none
O=C(NCCC1=CCCCC1)c1coc(NC(=O)C2CC2)n1	none
Cc1ccc(NC(=O)Cc2nc(-c3ccccn3)n[nH]2)c(C)c1	mHTT-CaM PPI inh 85.9
CC(=O)Nc1ccc(NC(=O)c2ccc(Cl)cc2Cl)cc1	none
CCOc1ccccc1CN1CCc2nc(N3CCN(c4ccccc4F)CC3)ncc2C1	mHTT-CaM PPI inh 66
O=C(c1cc2ccccc2[nH]1)N1CCC(c2noc(-c3ccccc3)n2)CC1	none
O=C1CSC(c2ccccc2)N1c1ccccc1 (centres undefined)	none
Cc1ccc(-c2nocc2CCC(=O)NCc2cccc(F)c2)cc1	none
O=C(NNC(=O)C(F)(F)Sc1ccccc1)c1ccsc1	Pf apPOL inh 54 (no result: mHTT-CaM PPI inh)
Cc1ccc(CNC(=O)c2cnn3c(C)c(Cc4cccc(Br)c4)c(C)nc23)cc1	none
Cc1ccc(NC(=O)N2CCCC(CCC(=O)N3CCC(Cc4ccccc4)CC3)C2)cc1 (centres undefined)	mHTT-CaM PPI inh 54
Cc1ccccc1C(=O)NCc1cccnc1-c1ccc(F)cc1	none
COC(=O)c1ccc(C(=O)N(CCn2cccn2)c2nc3c(C)cc(C)cc3s2)cc1	mHTT-CaM PPI inh 100
O=C(NCCNc1ccc(C(F)(F)F)cc1[N+](=O)[O-])c1ccccc1F	none (no result: mHTT-CaM PPI inh)
COc1ccc(OC)c(C2NC(C(=O)O)CS2)c1 (centres undefined)	none
O=C(NCCc1ccccc1)Nc1nccn(-c2ccc3c(c2)CCC3)c1=O	none
CCC(=O)N(C)CC(=O)N1N=C(c2ccc(C)c(C)c2)CC1c1ccc(F)cc1 (centres undefined)	mHTT-CaM PPI inh 72
O=C(NCC1(O)CCc2ccccc21)c1cccs1 (centres undefined)	none
CCN(CC)c1ccc(C2NN=C(Cc3ccccc3)S2)cc1 (centres undefined)	mHTT-CaM PPI inh 85
CC(O)c1nc2ccccc2n1Cc1ccc(Cl)cc1 (centres undefined)	none

From PubChem
